High-throughput results deposited in PubChem BioAssay by National Center for Advancing Translational Sciences (NCATS).
HP1b binding inh: HTS for Inhibitors of HP1-beta Chromodomain Interactions with Methylated Histone Tails; 390,000 compounds, 0.56% hits; AlphaScreen HP1-beta / biotin-H3K9me3 peptide binding; Potency, µM (top dose mostly 114 µM), without a hit: at the highest dose activity change, negative = inhibition, actives largely listed as inhibitors; further: potency means the concentration at half of the fitted maximal effect; nearly all actives have a fitted effect of over 70% in size
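AlphaScreen: HP1-beta (50 nM) preformed 30 min with biotin-H3(1-18)K9me3 peptide (50 nM) in PBS pH 7.4, 0.01% Tween-20. Compound added for 30 min at RT, then streptavidin donor/nickel chelate acceptor beads (10 ug/mL) for 30 min.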
BAZ2B inh: qHTS Assay for Inhibitors of BAZ2B; Bromodomain adjacent to zinc finger domain protein 2B (Homo sapiens), Q9UIF8; AlphaScreen BAZ2B-H3K14Ac peptide displacement; Potency, µM (titrated, usually from 114 µM), for the others: at the highest dose activity change, negative = inhibition, most hits filed as inhibitors; 360,000 compounds, 4.4% hits; further: potency means the concentration at half of the fitted maximal effect; on the % scale 0 is the no-effect control and ±100 the full control effect; nearly all actives have a fitted effect of over 60% in size
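Compounds, titrated to a top concentration of 110 uM, were incubated 30 min at room temperature with preformed BAZ2B/acetyl-K14 H3 peptide complex (50 nM each). Proximity signal was measured by AlphaScreen after 20 min with beads.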
PI5P4K alpha inh: qHTS for Inhibitors of phosphatidylinositol 5-phosphate 4-kinase (PI5P4K); PI5P4Kalpha enzyme, ADP-Glo luminescence, 60 min; active compounds read low; max response, %; 330,000 compounds, 1.2% hits; active means max response of -50% or lower; inconclusive means between -30% and -50%; inactive means -30% or higher; further: value at the top dose of about 77 µM; on the % scale 0 is the no-effect control and ±100 the full control effect
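Reactions run in 0.038 M HEPES pH 7.4, 0.28 mM EGTA, 0.1% CHAPS and 5% DMSO, with PI5P4Kalpha, substrate, compound and 5 microM ATP final, one hour at room temperature. Readout is ADP-Glo luminescence.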
PLK1 PBD block: qHTS for Inhibitors of PLK1-PDB (polo-like kinase 1 - polo-box domain): Primary Screen; 360,000 compounds, 2.8% hits; Serine/threonine-protein kinase PLK1 (Homo sapiens), P53350; Plk1 PBD binding of FITC phosphopeptide, fluorescence polarization; Potency, µM, without a hit: max response, negative = inhibition, most hits filed as inhibitors; further: potency means the concentration at half of the fitted maximal effect; series mostly up to about 57 µM; on the % scale 0 is the no-effect control and ±100 the full control effect; nearly all actives have a fitted effect of over 65% in size
JMJD2A Tudor inh: qHTS Assay for Inhibitors of JMJD2A-Tudor Domain; AID 504339, 2011; Potency, µM (series often up to 114 µM), without a hit: at the top dose activity change, negative = inhibition, usual class: inhibitors; Lysine-specific demethylase 4A (Homo sapiens), O75164; 390,000 compounds, 4.4% hits; AlphaScreen JMJD2A-Tudor / H3K4me3 peptide binding; further: potency means the concentration at half of the fitted maximal effect; on the % scale 0 is the no-effect control and ±100 the full control effect; nearly all actives have a fitted effect of over 50% in size
GCN5L2 inh-1: qHTS Assay for Inhibitors of GCN5L2 | GCN5L2 HAT assay, ThioGlo1 CoA-SH fluorescence | Potency, µM (series often up to 58.9 µM), without a hit: top-dose activity change, negative = inhibition, most hits filed as inhibitors | 390,000 compounds, 0.21% hits | AID 504327, 2011; further: potency means the concentration at half of the fitted maximal effect; on the % scale 0 is the no-effect control and ±100 the full control effect
Target sequence (Q92830 whole entry, looked up): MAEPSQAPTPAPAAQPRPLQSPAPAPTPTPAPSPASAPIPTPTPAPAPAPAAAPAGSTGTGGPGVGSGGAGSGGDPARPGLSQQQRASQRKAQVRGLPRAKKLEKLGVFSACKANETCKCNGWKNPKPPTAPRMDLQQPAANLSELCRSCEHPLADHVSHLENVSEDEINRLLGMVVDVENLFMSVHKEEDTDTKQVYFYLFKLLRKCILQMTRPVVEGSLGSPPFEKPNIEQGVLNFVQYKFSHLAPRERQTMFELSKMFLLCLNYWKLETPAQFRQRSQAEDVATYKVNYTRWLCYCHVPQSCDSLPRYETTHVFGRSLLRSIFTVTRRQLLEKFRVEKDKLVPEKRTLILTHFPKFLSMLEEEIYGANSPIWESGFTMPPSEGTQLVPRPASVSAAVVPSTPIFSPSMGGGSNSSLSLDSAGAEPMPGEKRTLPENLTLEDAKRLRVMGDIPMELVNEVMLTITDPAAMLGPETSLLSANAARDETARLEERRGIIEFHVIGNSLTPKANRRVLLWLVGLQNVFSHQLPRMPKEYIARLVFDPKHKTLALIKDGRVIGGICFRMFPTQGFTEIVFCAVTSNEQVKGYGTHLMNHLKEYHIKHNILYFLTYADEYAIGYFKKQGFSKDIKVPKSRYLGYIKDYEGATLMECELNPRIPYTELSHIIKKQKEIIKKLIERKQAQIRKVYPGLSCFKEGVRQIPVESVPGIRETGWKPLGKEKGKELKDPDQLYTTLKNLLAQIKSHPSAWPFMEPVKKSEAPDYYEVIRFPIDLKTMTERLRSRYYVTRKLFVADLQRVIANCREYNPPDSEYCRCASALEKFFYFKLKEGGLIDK
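Compounds, pin-transferred from DMSO stocks, meet 20nM GCN5L2 for 15 min before the reaction begins with H3(1-25) peptide (75uM) and acetyl-CoA (70uM). Thiol-reactive ThioGlo1 reports CoA release over 20 min at room temperature.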
GCN5L2 inh-2: qHTS Assay for Inhibitors of GCN5L2: Hit confirmation; Potency, µM, actives largely listed as inhibitors; 140 compounds, 70% hits; shares compounds with GCN5L2 inh-1; GCN5L2 HAT, ThioGlo1 CoA fluorescence, 20 min
The depositor's hits bear a star; ? = inconclusive; nt = no result given; ! = not confirmed by another sample; [ ] = remark or other dose. A selection: hits, their analogues and other compounds. The true share with any hit is near 7%. Unless noted, the call rests on the fitted dose curve; in most records, active means well fitted curve in the direction sought with a large enough effect; inconclusive means small, poorly fitted or top-dose-only effect, or another doubt; inactive means no such curve, though single readings can be large; an effect the other way counts as inactive or inconclusive.

SMILES | HP1b binding inh | BAZ2B inh | PI5P4K alpha inh | PLK1 PBD block | JMJD2A Tudor inh | GCN5L2 inh-1 | others
COC(=O)c1ccccc1N=C(SC)N(C)C | 3% | -2% | -9 | 30µM* | -19% | -3%
Cc1cccc(C)c1NC(=O)CSc1nnc(-c2ccco2)c(-c2ccco2)n1 | 50µM* | 2.5µM* | -69* | 19µM* | 25µM* | 13µM* | GCN5L2 inh-2=?
NNc1nc2ccccc2nc1C(F)(F)F | -8% | -15% | -4 | 19µM* | 8%[11.4 µM] | -13%
O=C(Nc1ccc(NC(=O)C2CC2)cn1)c1ccccc1Cl | -13% | -5% | -15 | 24µM* | -13%[11.4 µM] | -19%
C=CCc1c(C)nc(N2CCSCC2)[nH]c1=O | -2% | -2% | -10 | 27µM* | ? | -4%
COc1ccccc1CN1CC(C(=O)NCCCc2ccc(F)cc2)CCC1=O (centres undefined) | 30% | -1% | -1 | -4% | -12% | -4%
O=C(c1ccc(CSc2nc3ccncc3[nH]2)cc1)N1CCCCCC1 | 27% | -12% | 2 | -22% | -4%[11.4 µM] | -1%
CC(=O)Nc1ccc(S(=O)(=O)Nc2ccc3c(c2)CCC3)cc1 | -4% | -18% | 6 | -3% | -22% | -4%
CCOC(=O)c1c(-c2ccco2)csc1NC(=O)COC(=O)c1cnccn1 | ? | 50% | -64* | -19% | ? | 11µM* | GCN5L2 inh-2=?
COc1ccc(C(=O)OCC(=O)N2CCc3ccccc3C2)cc1OC | 24% | nt | 2 | 2% | 0% | -3%
COc1ccc(NS(=O)(=O)c2ccc(OC)c3ccccc23)cn1 | ? | 7% | -4 | ? | 79µM* | -8%
CSc1ccccc1NC(=O)COC(=O)Cn1cc(C(F)(F)F)ccc1=O | 50% | 0% | 3 | 0% | 2% | 2%
O=C(O)c1cc(-c2ccc(-c3ccc(F)cc3)o2)nc2ccccc12 | 35% | ? | ? | 15µM* | 0% | ? | GCN5L2 inh-2=20*
Cc1ccc(-c2c(C)n([O-])c3c([n+]2=O)CCCC3)cc1 | 2% | -8% | 8 | ? | 56µM* | -6%
O=C(CSc1nnc(-c2ccco2)c(-c2ccco2)n1)Nc1ccccc1 | 22µM* | 20µM* | -84* | 19µM* | 50µM* | ? | GCN5L2 inh-2=26*
CCOC(=O)c1cccc(NC(=O)Nc2ccc3c(c2)C(=O)OC3)c1 | 12% | -5% | -10 | -10% | -32% | -5%
O=C(CC12CC3CC(CC(Br)(C3)C1)C2)NC1CCCC1 | 23% | 3% | 4 | 3% | 6% | 0%
CCc1ccccc1NC(=O)c1cc(C)no1 | 26% | 28% | -3 | 0% | -13% | -1%
Nn1c(Cc2ccc(Br)cc2)n[nH]c1=S | ? | ? | -19 | 12µM* | 7.1µM* | -1%
CCCSc1nc2c(cnn2-c2ccc(C)c(C)c2)c(=O)[nH]1 | 13% | 1% | 4 | -9% | -5% | -1%
CCc1ccc(-c2nc(SCC(=O)NCCOC)c(-c3ccc(C)cc3)[nH]2)cc1 | -2% | -26% | nt | nt | -17% | -11%
O=C(CCS(=O)(=O)Cc1ccccc1F)NCCc1ccc(Cl)cc1 | 38% | 8% | -4 | -7% | 2% | 3%
COc1cc(/C=C/CNC[C@H]2O[C@@H](n3ccc(N)nc3=O)[C@H](O)[C@@H]2O)ccc1O | nt | nt | 5 | -20% | nt | nt
COc1ccc(-c2nc(CSc3nncn4c3cc3oc(C)cc34)c(C)o2)cc1 | 34% | -31% | nt | nt | -23% | 1%
Cn1c(NC2=NC3(CCCC3)C3=C(CCCC3=O)N2)nc2ccccc21 | nt | nt | nt | nt | 6% | nt
SMILES | HP1b binding inh | BAZ2B inh | PI5P4K alpha inh | PLK1 PBD block | JMJD2A Tudor inh | GCN5L2 inh-1 | others
CCN1C(=O)/C(=C\c2nc3ccccc3c(=O)n2-c2ccccc2)c2ccccc21 | -16% | 50µM* | 2 | -2% | 45µM* | -3%
O=C(CSc1ccccn1)N1CCN(c2ccc(Cl)cc2)CC1 | 11% | 6% | -1 | 24µM* | -23% | -6%
C#CCOc1ccc2c3c(c(=O)oc2c1)CCCC3 | 57% | 6% | -4 | -9% | 3% | -13%
Cc1cc(NC(=O)COc2ccc(C(C)(C)C)cc2)no1 | 10% | -2% | 0 | -5% | -9% | -4%
COc1ccc(OC)c(CNC(=O)c2ccc3c(c2)c(C)c(C)n3Cc2ccc(Cl)cc2)c1 | 11% | -33% | nt | nt | ? | -15%
COc1ccc(OCc2cc(C(=O)NCC3CCOCC3)no2)c(Cl)c1 | 25% | -24% | -10 | -10% | -6% | -1%
O=C(CSc1nnc2ccc(-c3cccnc3)nn12)Nc1cccc(F)c1 | 40% | 4% | 0 | -12% | -9% | -4%
Cc1nnc(N2CCN(c3ccccc3F)CC2)c2c1nnn2Cc1ccc(F)cc1 | 41% | -9% | nt | nt | -5% | 0%
CCOc1c2ccc(C(=O)NCc3ccco3)cc2nn1CCOC | 62% | -10% | 4 | -5% | -10% | 28µM*
O=C(CC1C(=O)NCCN1Cc1cccc(F)c1)NCCCOc1cccnc1 (centres undefined) | 14% | -12%[57.1 µM] | 0 | 24µM* | ? | -4%
CCOC(=O)c1c(NC(=O)CCc2ccc(CC)o2)sc(C)c1C | 1% | 25% | -5 | 27µM* | -7% | 1%
Cc1ccc(C(=O)N/C(=C\c2cn(S(=O)(=O)N(C)C)c3ccccc23)C(=O)NCCCn2ccnc2)cc1 | 50µM*! | ? | 18 | 30µM* | ? | -8%
CCOC(=O)C1(N(CC)CC)Sc2cc(C)ccc2NC1=O (centres undefined) | 5% | ? | 4 | -23% | -9%[57.1 µM] | -10%
CC(=O)N1CCCc2cc(S(=O)(=O)NCc3ccccc3Cl)ccc21 | 34%[57 µM] | 2% | nt | nt | -1% | 5%
Cc1[nH]n(-c2ccccc2)c(=O)c1N=Nc1ccc2c(c1)OCO2 | -4% | 1.8µM* | -3 | -1% | ? | -8%
COc1ccc2c(c1)Sc1ccccc1N2CCN(C)C | 32µM* | 25µM* | -4 | -5% | ? | -2%
O=C(O)CC(NCc1ccco1)C(=O)OCC1CCCO1 (centres undefined) | 17% | 50µM* | -2 | -3% | ? | 0%
